Consider 38 molecules from PubChem BioAssay (EPA / NIEHS).

Several values for one entry are separate records, joined by “and”; a condition that tells them apart may be missing. Equal entries are not always repeated. Where a structure was tested more than once in an assay, its records may differ in their call. Activity calls are given as the source filed them. The calls were made as follows: active = hit-call score of the fitted dose curve at least 0.9, where 1 is the maximum; inactive = score below 0.9.

A short description of the first test: ATG_EGR_CIS: Attagene CIS-FACTORIAL HepG2 Assay for human Early Growth Response 1 (EGR1) (AID 2282938). The conditions noted are these: HepG2 Attagene CIS-FACTORIAL EGR reporter mRNA; actives raise or lower the signal. Summed up:
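Endogenous TF activity in HepG2 liver cells was gauged through cis-promoter reporter constructs transiently transfected. After 24 h dosing, reporter mRNA was quantified by RT-PCR and capillary electrophoresis, and curves fitted in both directions versus DMSO.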
One may read the AC50 as the concentration giving half of the maximal activity seen. Take `COc1cc(-c2ccc(N)c(OC)c2)ccc1N`: the AC50 is 27.9 µM (active) and the result was inactive.

For `CC(=O)C(Cl)C(=O)N(C)C` (stereo not given), the outcome was inactive.

Turning to `O=C(Cl)c1ccc(Cl)cc1`, the outcome was inactive.

Take `CC(C)(C)CC(C)(C)c1ccc(O)cc1`: the result was inactive.

Turning to `C=CC(=O)N(C)C`, the call was inactive.

In the case of `CCOP(=O)(CN(CCO)CCO)OCC`, the molecule was classed as inactive.

For `C(=NC1CCCCC1)=NC1CCCCC1`, the concentration at half-maximal activity (AC50) was 3.17 µM (active).

Take `ClC1=C(Cl)[C@]2(Cl)[C@H]3[C@H]([C@H]4C=C[C@H]3C4)[C@@]1(Cl)C2(Cl)Cl`: the molecule was classed as inactive.

With `CC(C)c1ccc(CO)cc1`, the result was inactive.

Turning to `CCC1(c2ccc(N)cc2)CCC(=O)NC1=O` (stereo not given), the molecule was called inactive.

As for `COc1ccccc1OC`, the call was inactive.

`Clc1nc(Cl)nc(Cl)n1`: the molecule was called inactive.

Take `CC(C)C1CCC(Cc2ccc(Cl)cc2)C1(O)Cn1cncn1` (stereo not given): the result was inactive.

For `Cc1ccc2ccccc2c1C`, the outcome was inactive.

With `C[C@]12CC[C@H](O)CC1=CC[C@@H]1[C@@H]2CC[C@]2(C)C(=O)CC[C@@H]12`, the molecule was called inactive.

As for `ClCc1cccnc1`, the AC50 is 58.6 µM (active).

For `C[C@]12CCC(=O)C[C@@H]1CC[C@@H]1[C@@H]2CC[C@]2(C)[C@@H](O)CC[C@@H]12`, the call was inactive.

`Oc1cccc2cccnc12`: the AC50 is 70.1 µM (active) and the molecule was classed as inactive.

With `Cc1cc(Cl)ccc1O[C@H](C)C(=O)O`, the result was inactive.

`COc1ccc(C=O)cc1`: the molecule was called inactive.

In the case of `CNC(=O)O/N=C/C(C)(C)S(C)=O` (stereo not given), the outcome was inactive.

On to `COP(=S)(OC)Oc1ccc(S(=O)(=O)N(C)C)cc1`, for which the outcome was inactive.

For `OCc1ccco1`, the call was inactive.

For the molecule `O=[N+]([O-])c1c(Cl)c(Cl)cc(Cl)c1Cl`, the molecule was called inactive.

For `Cc1ccc(N)cc1Cl`, the molecule was classed as inactive.

Turning to `NC(=O)O`, the outcome was inactive.

On to `O=C(O)C(F)(F)C(F)(F)C(F)(F)C(F)(F)C(F)(F)C(F)(F)C(F)(F)C(F)(F)C(F)(F)C(F)(F)F`, for which the AC50 was 24.7 µM (active) and 14.8 µM (active).

As for `O=C(Nc1ccc2[nH]ccc2c1)c1cc2cc(F)ccc2n1Cc1cccc(F)c1`, the concentration at half-maximal activity (AC50) was 11 µM (active).

With `[O-][Cl+2]([O-])O`, the molecule was classed as inactive.

`Nc1ccc(-c2ccc(N)c(Cl)c2)cc1Cl`: the call was inactive.

With `CCC(=O)c1ccccc1`, the molecule was called inactive.

`CCOP(=S)(OCC)SCCS(=O)(=O)CC`: the result was inactive.

In the case of `Cl/C=C\C[N+]12CN3CN(CN(C3)C1)C2`, the molecule was called inactive.

As to `O=C1C2(Cl)C3(Cl)C4(Cl)C(Cl)(Cl)C5(Cl)C3(Cl)C1(Cl)C5(Cl)C24Cl` (stereo not given), the AC50 is 8.48 µM (active) and the result was inactive.

In the case of `CCOP(OCC)OCC`, the molecule was called inactive.

`Clc1ccc(C2(Cn3cncn3)CC(Br)CO2)c(Cl)c1` (stereo not given): the molecule was classed as inactive.

Take `CCCCP(CCCC)CCCC`: the outcome was inactive.

In the case of `Nc1ccc(N=Nc2ccc(-c3ccc(N=Nc4c(S(=O)(=O)O)cc5cc(S(=O)(=O)O)c(N=Nc6ccccc6)c(O)c5c4N)cc3)cc2)c(N)c1`, the molecule was called inactive.

Another test in a line: ATG_M_19_CIS: Attagene CIS-FACTORIAL HepG2 Assay for M19 Transcription Factor (Internal Marker) (AID 2282939). The following applies: HepG2 Attagene CIS-FACTORIAL M19 internal marker reporter; actives raise or lower the signal. The method, boiled down:
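Transfect HepG2 with MRTU reporter library → dose chemical, 24 h → isolate total RNA, reverse-transcribe with oligo(dT) → PCR, 6-FAM label, HpaI cut (2 h, 37 C) → capillary electrophoresis. Bidirectional fit vs DMSO.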
Take `COc1cc(-c2ccc(N)c(OC)c2)ccc1N`: the result was inactive.

Take `CC(=O)C(Cl)C(=O)N(C)C` (stereo not given): the result was inactive.

For the molecule `O=C(Cl)c1ccc(Cl)cc1`, the outcome was inactive.

`CC(C)(C)CC(C)(C)c1ccc(O)cc1`: the outcome was inactive.

As to `C=CC(=O)N(C)C`, the result was inactive.

For `CCOP(=O)(CN(CCO)CCO)OCC`, the outcome was inactive.

Turning to `C(=NC1CCCCC1)=NC1CCCCC1`, the outcome was inactive.

As to `ClC1=C(Cl)[C@]2(Cl)[C@H]3[C@H]([C@H]4C=C[C@H]3C4)[C@@]1(Cl)C2(Cl)Cl`, the molecule was classed as inactive.

For `CC(C)c1ccc(CO)cc1`, the molecule was called inactive.

Take `CCC1(c2ccc(N)cc2)CCC(=O)NC1=O` (stereo not given): the molecule was called inactive.

Take `COc1ccccc1OC`: the call was inactive.

With `Clc1nc(Cl)nc(Cl)n1`, the molecule was classed as inactive.

For `CC(C)C1CCC(Cc2ccc(Cl)cc2)C1(O)Cn1cncn1` (stereo not given), the result was inactive.

Consider `Cc1ccc2ccccc2c1C`, for which the molecule was classed as inactive.

For the molecule `C[C@]12CC[C@H](O)CC1=CC[C@@H]1[C@@H]2CC[C@]2(C)C(=O)CC[C@@H]12`, the result was inactive.

Turning to `ClCc1cccnc1`, the molecule was classed as inactive.

Consider `C[C@]12CCC(=O)C[C@@H]1CC[C@@H]1[C@@H]2CC[C@]2(C)[C@@H](O)CC[C@@H]12`, for which the result was inactive.

Regarding `Oc1cccc2cccnc12`, the molecule was called inactive.

On to `Cc1cc(Cl)ccc1O[C@H](C)C(=O)O`, for which the outcome was inactive.

`COc1ccc(C=O)cc1`: the molecule was called inactive.

For `CNC(=O)O/N=C/C(C)(C)S(C)=O` (stereo not given), the molecule was called inactive.

On to `COP(=S)(OC)Oc1ccc(S(=O)(=O)N(C)C)cc1`, for which the outcome was inactive.

Consider `OCc1ccco1`, for which the call was inactive.

On to `O=[N+]([O-])c1c(Cl)c(Cl)cc(Cl)c1Cl`, for which the call was inactive.

As for `Cc1ccc(N)cc1Cl`, the outcome was inactive.

As to `NC(=O)O`, the result was inactive.

For `O=C(O)C(F)(F)C(F)(F)C(F)(F)C(F)(F)C(F)(F)C(F)(F)C(F)(F)C(F)(F)C(F)(F)C(F)(F)F`, the AC50 is 138 µM (active) and the molecule was classed as inactive.

With `O=C(Nc1ccc2[nH]ccc2c1)c1cc2cc(F)ccc2n1Cc1cccc(F)c1`, the AC50 is 13.7 µM (active).

As for `[O-][Cl+2]([O-])O`, the molecule was classed as inactive.

Regarding `Nc1ccc(-c2ccc(N)c(Cl)c2)cc1Cl`, the molecule was called inactive.

As to `CCC(=O)c1ccccc1`, the call was inactive.

In the case of `CCOP(=S)(OCC)SCCS(=O)(=O)CC`, the outcome was inactive.

On to `Cl/C=C\C[N+]12CN3CN(CN(C3)C1)C2`, for which the molecule was classed as inactive.

For `O=C1C2(Cl)C3(Cl)C4(Cl)C(Cl)(Cl)C5(Cl)C3(Cl)C1(Cl)C5(Cl)C24Cl` (stereo not given), the result was inactive.

Consider `CCOP(OCC)OCC`, for which the molecule was classed as inactive.

In the case of `Clc1ccc(C2(Cn3cncn3)CC(Br)CO2)c(Cl)c1` (stereo not given), the molecule was classed as inactive.

Turning to `CCCCP(CCCC)CCCC`, the call was inactive.

With `Nc1ccc(N=Nc2ccc(-c3ccc(N=Nc4c(S(=O)(=O)O)cc5cc(S(=O)(=O)O)c(N=Nc6ccccc6)c(O)c5c4N)cc3)cc2)c(N)c1`, the result was inactive.
